Bioassay records (PubChem BioAssay)
Mtb UGM inh – M. tuberculosis UGM enzyme inhibitors, primary screen, biochemical, fluorescence polarization, single point; UDP-galactopyranose mutase (Mycobacterium tuberculosis (strain ATCC 25618 / H37Rv)), …; purified UGM, fluorescence polarization probe displacement; inhibition, % at 10 µM; 320,000 compounds, 0.06% hits; AID 504406, 2011; in the data active = inhibition above about 10%, passing the limit was not always enough
Rv3671c protease – Rv3671c serine protease inhibitors, primary screen, biochemical, fluorescence polarization, M. tuberculosis H37Rv; 320,000 compounds, 0.048% hits; P9WHR9; inhibition, % at 5.96 µM; in the data active = inhibition above about 38%;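 also: extracellular domain of Rv3671c used as enzyme; 0% = enzyme with DMSO and 100% = no enzyme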
Target sequence (P9WHR9 whole entry, looked up, the tested form may be a part): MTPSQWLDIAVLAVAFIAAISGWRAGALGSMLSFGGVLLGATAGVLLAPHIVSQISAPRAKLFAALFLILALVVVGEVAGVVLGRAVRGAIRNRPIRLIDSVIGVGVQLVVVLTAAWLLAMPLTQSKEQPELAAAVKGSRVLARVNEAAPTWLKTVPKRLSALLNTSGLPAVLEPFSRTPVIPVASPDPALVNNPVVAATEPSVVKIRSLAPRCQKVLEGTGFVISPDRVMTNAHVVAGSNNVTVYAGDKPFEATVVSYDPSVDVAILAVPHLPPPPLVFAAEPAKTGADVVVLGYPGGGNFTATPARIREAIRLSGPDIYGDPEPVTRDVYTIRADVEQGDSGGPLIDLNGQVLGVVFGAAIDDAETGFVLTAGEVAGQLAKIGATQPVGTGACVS
Mtb FBA inh – Mtb FBA enzyme inhibitors, primary screen, biochemical, fluorescence, strain H37Rv; purified M. tuberculosis FBA, fluorescence read-out; inhibition, % at 1 µM; 360,000 compounds, 2.3% hits; in the data active = inhibition above about 27%;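 also: 0% = vehicle and 100% = reference inhibitor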
GDH-TPI counter – GDH-TPI coupling enzyme inhibitors, primary screen, artefact control for M. tuberculosis FBA inhibitor project, biochemical, absorbance, full deck; GDH-TPI coupled enzyme counterscreen, NADH absorbance; AID 588335, 2011; inhibition, % at 4.8 µM; 360,000 compounds, 1.2% hits; in the data active = inhibition above about 30%;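 also: 0% = DMSO wells and 100% = wells lacking the enzyme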
FadD28 binding – inhibitors of FadD28 bisubstrate probe binding, primary screen, biochemical, fluorescence polarization, single point; Mycobacterium tuberculosis FadD28 fatty-acid-AMP ligase; inhibition, % at 12.5 µM; 360,000 compounds, 0.22% hits; AID 588549, 2011; in the data active = inhibition above about 8.5%, passing the limit was not always enough
Mtb bLac sens – beta-lactam sensitization of Mtb H37Rv, H37Rv. M. tuberculosis H37Rv growth with meropenem, percent inhibition. AID 434955, 2010. inhibition, % at 25 µM. 330,000 compounds, 0.27% hits; call rule not given here;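 also: growth measured after seven days incubation then overnight dye step; 0% = bacteria only wells and 100% = bacteria with antibiotic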
An asterisk follows results filed as active; ? = inconclusive; / = no result shown; + = active, no number. Compounds with a hit are over-represented: about 3.7% of the library has one in this group of screens.

SMILES	Mtb UGM inh	Rv3671c protease	Mtb FBA inh	GDH-TPI counter	FadD28 binding	Mtb bLac sens
Cc1ccc(C(=O)N2[C@@H]3CN(C)C(=O)[C@@]2(C)[C@H]2C(=O)N(C)C(=O)[C@@H]32)cc1	/	/	-1	-3	-3	/
C=C(Cl)COc1ccc2c(CCCC)cc(=O)oc2c1	-2	2	24	2	-2	-6
Fc1ccc(-c2nc3ccccn3c2NCc2ccc3c(c2)OCO3)cc1	0	5	39*	15	-2	3
CCn1c(=O)c2cc(C(=O)N(C)c3ccccc3F)sc2c2ccccc21	1	-15	2	14	-16	/
CC(/C=N/NC(=O)CN1CCN(Cc2ccc(Cl)cc2)CC1)=C\c1ccco1	-4	12	-1	30	-3	3
C=CCOc1ccc(/C=N/NC(=O)C(=O)Nc2ccccn2)cc1OC	0	-13	0	29	2	87
C=C(Cl)COc1ccc2c(C)cc(=O)oc2c1	1	-6	19	6	-1	37
CCCn1nnc(NC(=S)NC(=O)c2ccc(-c3ccc(Br)cc3)o2)n1	0	-5	4	35*	-1	97
O=C(Nc1cccc(-c2nc3ccccc3[nH]2)c1)c1cccc(NC(=O)c2ccco2)c1	-1	-138	2	7	17*	-4
NC(=S)N/N=C1\CC(c2ccc3c(c2)OCCO3)Oc2ccc(F)cc21 (configuration not stated)	3	-8	-2	40*	-1	-11
Cc1ccccc1N=Nc1ccc(O)c2ncccc12	-1	7	1	9	-2	85
c1ccc2c(c1)oc1c(-c3ccc4nccn4c3)cccc12	/	/	4	-6	-5	/
C[C@@H]1CN([C@H](C)CO)S(=O)(=O)c2ccc(C#Cc3cccc(F)c3)cc2O[C@@H]1CN(C)C(=O)CN1CCOCC1	/	/	0	2	-4	/
C/C(=N\NC(=O)c1cc(-c2cccnc2)nc2ccccc12)c1ccc(O)cc1O	3	5	-1	35*	0	15
Cc1ccnc(N/C=C(/NC(=O)c2ccccc2)C(=O)N/N=C\c2ccc(F)cc2)n1	0	6	2	54*	-1	-12
COc1ccc(-c2nc(C#N)c(NCC3CCCO3)o2)cc1OC (configuration not stated)	0	-8	180*	14	1	-5
CCOC(=O)C1CCCN(C(=O)c2ccc(OCC)cc2)C1 (configuration not stated)	0	-4	+	-6	-3	5
COC(=O)C1(CCSC)NC(c2ccc(O)cc2)C2C(=O)N(c3ccc(F)cc3)C(=O)C21 (configuration not stated)	0	-6	114*	8	-3	4
CCOC(=O)c1c(NS(=O)(=O)c2ccc(Br)cc2)sc2c1CCC2	0	5	1	6	12*	89
Cc1ccc2c(c1)COc1c3ccc(C(=O)NCCO)cc3nn1-2	1	-2	32*	16	2	13
O=S(=O)(c1ccc(F)c(Cl)c1)N1CCN(C/C=C/c2ccccc2)CC1	-2	-15	0	-2	-1	2
Cc1cc(C)[n+](-c2ccc(C(C)C)cc2)c2[nH]c(=O)[nH]c(=O)c12	-1	-16	+	11	-4	4
Cc1ccc(C)c(NC(=O)COC(=O)c2cccc(S(=O)(=O)N3CCCC3)c2)c1	/	/	-1	-1	0	/
Cc1cccc(C(=O)N2CCC(C)(C(=O)NS(=O)(=O)C3CC3)C2)c1C (configuration not stated)	/	/	1	-6	0	/
O=C(O)C1Nc2c(O)cccc2C2C=CCC12 (configuration not stated)	1	31	-6	9	15*	14
SMILES	Mtb UGM inh	Rv3671c protease	Mtb FBA inh	GDH-TPI counter	FadD28 binding	Mtb bLac sens
CCOc1ccc(C(=O)N/N=C/c2ccc(-c3ccc(S(=O)(=O)Nc4ncccn4)cc3)o2)cc1	3	0	26	35*	-9	100
Cc1cccc(/C=N/NC(=O)c2cc3c(s2)-c2ccccc2CC3)c1	2	-60	20	34*	-5	92
Cc1ccc(S(=O)(=O)Nc2nc3c(s2)C(=O)CC(C)(C)C3)cc1	1	5	2	26	-2	0
CCOC(=O)c1nc(-c2ccccc2)oc1N(C)C	1	-2	131*	15	2	1
COc1ccc(OC)c(S(=O)(=O)N2CCC3(CC2)OCCN3S(=O)(=O)c2cccs2)c1	0	7	1	7	10*	-8
COCCCN1C(=O)C(CC(=O)NC2CC2)CC(C(=O)N2CCOCC2)=C1C (configuration not stated)	/	/	1	/	0	/
Cc1nc(S/C(=C/c2ccc(-c3ccc(C(=O)O)cc3)o2)C(=O)O)n[nH]1	0	34	-19	28	?	-8
COc1cc(N)c2ncccc2c1Cl	/	/	46*	12	0	/
Cc1ccc2c(CN3CCN(Cc4ccccc4)CC3)cc(=O)oc2c1C	1	0	1	3	-2	4
N#CCC(=O)Nc1ccc(C(=O)OCC(=O)Nc2cccc3ccccc23)cc1	/	/	2	9	0	/
COC(=O)c1cc(C#N)c(N2CCN(C)CC2)nc1C	-3	2	1	5	0	1
Cc1ccc(Nc2cc(C)nc3c(C)cccc23)cc1	5	-2	1	32*	-1	2
CCCn1nc(C(=O)Nc2ccc3nc(N4CCOCC4)sc3c2)ccc1=O	/	/	1	2	-3	/
CC(C)c1ccc(NC(=O)C2Cc3c(-c4cccc(C(N)=O)c4)ccnc3O2)cc1 (configuration not stated)	/	/	3	7	-1	/
Cc1ccccc1/C=C/c1nc2ccccc2c(=O)[nH]1	1	-13	-4	34*	-4	-4
O=C(O)C(c1ccccc1)C1CCCCC1O (configuration not stated)	/	/	1	-12	-4	/
COc1ccccc1/C=C1/SC(=S)N(C(C)C(=O)NC2C=CS(=O)(=O)C2)C1=O (configuration not stated)	0	-19	-4	14	-2	1
CN(C)c1ccc(C=Nc2ccccc2)cc1	1	1	1	46*	-1	-6
Cc1c(C)c2c(OCC(=O)N[C@@H](Cc3ccccc3)C(=O)O)cc3c(c2oc1=O)CCC(C)(C)O3	0	-4	+	38*	-5	-1
COc1ccccc1/C=C/C=N/NC(=O)Cc1cccs1	2	-1	-2	32*	0	-1
